This is an account of results in PubChem BioAssay AID435022 (Sanford-Burnham Center for Chemical Genomics, 2010).

Molecules are shown by their SMILES. Among all 330,000 compounds or so, about 1,100 (0.33%) were called active. The full list was thinned out, with actives kept by preference. A number with no mark means an inactive call. Cut-off read from the data, not from the text of the source: active = inhibition above about 35%; inactive = the rest.

The assay is described as follows: lowers stimulated NF-kB luciferase signal in 697 B cells – cell-based, luminescence, uHTS, B-cell NF-kB inhibitor project, primary screen (AID 435022). The following applies: 697 B-cell NF-kB luciferase reporter, PMA/ionomycin, 16 h; at 4 µM; active compounds read high. A general note: A reporter such as luciferase makes a cellular process visible.
For `CNC(=O)c1csc(Cc2c(Cl)sc3ccc(Cl)cc23)n1`, the inhibition (commonly the drop in the measured response relative to a control, in per cent) is -20.2%. With `Cn1c(=O)n(C)c2cc(C(=O)Nc3ccc4c(c3)OCO4)ccc21`, the inhibition was 37.8% (active). On to `CN1CC(c2ccccc2)C2(COc3ccccc3C2=O)C12C(=O)Nc1ccccc12` (stereo not drawn), for which the inhibition is 11.7%. With `O=c1oc(-c2ccccc2NS(=O)(=O)c2ccc(Cl)cc2)nc2ccccc12`, the inhibition was 6.5%. Take `Cc1ccc(-c2c[n+](CC(=O)Nc3ccccc3)c3n2CCC3)cc1`: the inhibition is -7%. Turning to `C=CCOc1ccc(/C=C2\SC(=S)N(CCC(=O)O)C2=O)cc1`, the inhibition was 62.4% (active). As for `CN(C)c1ccc(-n2cccc2/C=N/n2cnnc2)cc1`, the inhibition is -4.94%. For `COc1ccc(C(=O)CSc2n[nH]c(N)n2)cc1`, the inhibition was 4.97%. Take `O=C(Nc1ccc2c(c1)OCO2)C1CC(c2c(F)cccc2Cl)=NO1` (stereo not drawn): the inhibition is 10.7%. As for `COc1ccc(CNc2nc(NCc3ccc(OC)cc3)c3ncn(C4CCCC4)c3n2)cc1`, the figure is -55.3%; as for `CCOC(=O)C1CCN(C(=O)C2(NC(=O)Nc3cccc(F)c3)CCCCC2)CC1`, 14%; as for `COC(=O)c1c(NC(=O)COC(=O)[C@@H](NS(=O)(=O)c2ccccc2)C(C)C)sc2c1CCC2`, 10.3%. Turning to `CCOC(=O)N1CCN(S(=O)(=O)c2ccc(-n3cnnn3)cc2)CC1`, the inhibition was -11.9%. As for `CC(Sc1nc2c([nH]c3ccccc32)c(=O)n1C)c1ccccc1` (stereo not drawn), the figure is -2.36%; as for `CNC(=O)c1ccc(NC(=O)c2cccc(C(F)(F)F)c2)cc1`, 40.3% (active); as for `CN(CC(=O)NCc1ccncc1)S(=O)(=O)c1ccc(Br)cc1`, 12.7%.

Consider `Cc1nc2ccccc2c(=O)n1-c1ccc(NS(=O)(=O)c2ccc(F)cc2F)cc1`, for which the inhibition is 1.55%. `COc1ccc(C(=O)NC2CCCc3c2cnn3-c2cccc(C)c2C)c(OC)n1` (stereo not drawn): the inhibition was -399%. Consider `CCN1C(=O)[C@H]2[C@@H](c3ccc(C)cc3)N3C(=O)N(c4cccc(Br)c4)C(=O)[C@@]3(CC)[C@H]2C1=O`, for which the inhibition was -2.44%. For the compound `COc1cc(/C=C2/SC(=S)N(Cc3ccccc3)C2=O)cc(OC)c1O`, the inhibition was 18.2%. As for `Cc1cc2ccccc2n1CCC(=O)O`, the inhibition was 13.8%. In the case of `O=C(CCCC(=O)N1CCN(c2cccc(Cl)c2)CC1)c1ccccc1` it was 5.77%. On to `Cc1n[nH]c(C)c1S(=O)(=O)N1CCCC(C(=O)Nc2ccc(Br)cc2)C1` (stereo not drawn), for which the inhibition is -12.3%. `CC1CN(C(=S)Nc2ccc(Br)cc2Cl)CC(C)O1` (stereo not drawn): the inhibition is -8.08%. With `CC(=O)c1cnc(SCC(=O)O)nc1C`, the inhibition was 10%. On to `Cn1c(=O)cc(SCC(=O)N2CCN(C(=O)c3ccco3)CC2)c2ccccc21`, for which the inhibition is -1.63%.

Consider `CN=c1scc(-c2cc(OC)ccc2OC)n1/N=C/c1c(C)[nH]c2ccccc12`, for which the inhibition was -18%. As for `CCNC(=O)CCc1nc(-c2ccc(C(C)(C)C)cc2)no1`, the inhibition was 87.2% (active). Regarding `Cn1nccc1C(=O)NC1CCCc2c1cnn2-c1ccc(F)cc1F` (stereo not drawn), the inhibition was 36.2% (active). For the compound `CC(=O)Nc1ccc(C(=O)CSc2nnc(Cc3ccccc3)o2)cc1`, the inhibition was 8.22%.

Take `O=C(CSC1=NS(=O)(=O)c2cc(F)ccc2N1)Nc1ccccc1F`: the inhibition was 1.35%. As for `Cn1c(=O)cc(SCC(=O)N2CCCC2)c2cc(Cl)ccc21`, the figure is 52.4% (active). In the case of `CN(C)C(=O)CCc1ccc2c3c([nH]c2c1)[C@]1(CCC2CCCC2)[C@@H](C(=O)N2CCOCC2)C[C@H](CC(=O)NCc2ccco2)C(=O)N1CC3`, the inhibition was 13.5%. Consider `O=C(O)COc1ccc(-c2nccc(-c3cccs3)n2)cc1`, for which the inhibition was 73.8% (active). In the case of `COc1cc(F)c(C2=CC(=O)CC(C)(C)C2)cc1F`, the inhibition is 4.27%.

Regarding `Cn1c(=O)c2c(nc(N3CCCCCC3)n2CC(O)COc2ccc(Cl)cc2)n(C)c1=O` (stereo not drawn), the inhibition was -3.4%.

Consider `CC1CCCN(C(=O)CN2C(=O)c3ccccc3S2(=O)=O)C1` (stereo not drawn), for which the inhibition was -17.2%.

`O=C(C1CCC1)N1CCc2cc(S(=O)(=O)NCc3cccnc3)ccc21`: the inhibition is -30.3%. As to `COc1ccc(C2C=C(c3ccc(Br)cc3)Nc3nc(NS(C)(=O)=O)nn32)cc1` (stereo not drawn), the inhibition is 8.48%. In the case of `CC(=O)N(OCc1ccc(OC(C)C)c(Cl)c1)C(C)=O` it was -2.83%. For the compound `CSc1ncccc1C(=O)OCc1ccc(Br)cc1`, the inhibition is 5.14%.

In the case of `CC1CCN(C(NC(=O)c2ccco2)C(=O)c2ccccc2)CC1` (stereo not drawn), the inhibition was -1.98%. As for `O=c1[nH]c(-c2ccccc2)c(-c2ccccc2)[nH]1`, the figure is 35.4% (active); as for `C=CCC[C@@H](Cc1ccc(F)cc1)C(=O)O[C@H](CNC(=O)[C@H](CC=C)CC(=O)N(CCO)Cc1ccccc1)c1ccccc1`, 1.62%. In the case of `CCOC(=O)c1cc2c(=O)n3ccccc3nc2n(CC(C)C)c1=NC(=O)c1c(-c2c(F)cccc2Cl)noc1C`, the inhibition is 36.5% (active). With `CCOc1ccc(C(C)NC(=O)CN2C(=O)NC3(CCCCC3)C2=O)cc1OCC` (stereo not drawn), the inhibition was -6.42%. In the case of `O=C(COC(=O)c1ccc([N+](=O)[O-])cc1Cl)NC(=O)c1ccccc1` it was -5.46%.

Regarding `O=C(O)C1=C[C@H](c2cccs2)C[C@H](OCCCCO)O1`, the inhibition was 27.6%. Turning to `CCOC(=O)C1C(=O)NCC1c1ccccc1` (stereo not drawn), the inhibition was 12.8%.

As to `CCOC(=O)CSc1nnc(CNC(=O)c2cccs2)n1-c1ccccc1`, the inhibition is 9.72%. Consider `CCn1c(O)c(N=NC2=NC(=O)CS2)c2cc(C)ccc21`, for which the inhibition was 44.4% (active).

In the case of `C/C(=N\Nc1nc(N2CCOCC2)nc(N2CCOCC2)n1)c1ccc([N+](=O)[O-])cc1`, the inhibition was 5.8%. For `CCN(CCCNC(=O)CSc1cc(=O)n(C)c2cc(Cl)ccc12)Cc1ccccc1`, the inhibition was 2.99%.

As to `CC(C)(C)c1cnnn1-c1ccc([N+](=O)[O-])cc1`, the inhibition was 12.8%. For the compound `O=C(O)CCn1c(Cc2ccccc2)nc2ccccc21`, the inhibition is 5.45%.

For the compound `COCCNC(=O)C1CCN(C(=O)C2CC(=O)N(c3ccc(C)cc3)C2)CC1` (stereo not drawn), the inhibition is -0.961%. For the compound `O=C1/C(=C/c2ccc(F)cc2)SC(=S)N1CCCC(=O)N1CCCCC1CCO` (stereo not drawn), the inhibition is -3.3%. For the compound `C=CCn1c(C)cc(C2=NNC(=NCC)SC2)c1C`, the inhibition was 37.3% (active).

`Cc1cc(C(=O)CSc2nc(N)cc(=O)[nH]2)c(C)n1-c1cccc(F)c1`: the inhibition was -32.2%. On to `CCCCc1nnc(NC(=O)CSc2nc(N)cc(=O)[nH]2)s1`, for which the inhibition was 13.3%. Regarding `O=C1c2ccccc2S(=O)(=O)N1Cc1c(F)cccc1Cl`, the inhibition was -1.55%.

Turning to `CCOC(=O)C1CCN(C(=O)CSc2cc(=O)n(C)c3ccccc23)CC1`, the inhibition is 25%. In the case of `Cc1cccc(C(=O)Nc2ccc(C(=O)/C=C/c3cccs3)cc2)c1`, the inhibition is 6.21%.

As to `CCOc1ccc(NC(=O)CN(C)C(=O)c2cccc(S(=O)(=O)N3CCCC3)c2)cc1OCC`, the inhibition is 10.1%. For `O=C(CSc1nc(Nc2ccccc2)nc(N2CCOCC2)n1)Nc1cc(Cl)ccc1O`, the inhibition is -4.18%. Take `Cc1ccc(O)c(NC(=S)NC(=O)COc2ccc(Br)cc2)c1`: the inhibition is -17.9%.

On to `Cc1ccc(/C=C2/SC(=S)N(CCC(=O)NCCCN3CCOCC3)C2=O)cc1`, for which the inhibition is -16.3%. With `CCOC(=O)C1CCN(C(=O)C2CCCN(S(=O)(=O)c3ccc(OC)c(Cl)c3)C2)CC1` (stereo not drawn), the inhibition is -44.7%. In the case of `Cc1ccnc2nc(C(=O)OCC(=O)N(CC(C)C)CC(C)C)nn12` it was 6.38%. As for `Cc1ccc(C)c(OCC(=O)NNC(=O)C2CCC2)c1`, the figure is 0.932%; as for `CC1CCN(S(=O)(=O)c2ccc3c(c2)n(C)c(=O)n3C)CC1`, 7.77%.

Take `Cc1cccc(C(=O)Nc2ccc(CC(=O)O)cc2)c1`: the inhibition is 40.2% (active).

Turning to `Cc1c(Cl)cnc(NC(=O)COC(=O)C2CCCC2)c1Cl`, the inhibition was 2.7%. With `COc1ccc(CNC(=O)Cc2ccc(-c3ccccc3)cc2)cc1OC`, the inhibition is 8.2%. Consider `Cc1nc(Cl)c(C#N)c2c1CCCC2`, for which the inhibition was 22.3%. For the compound `CC(C)(C)C(=O)NCCCNc1ccc([N+](=O)[O-])cc1`, the inhibition was 14.1%. Regarding `COc1ccc2[nH]c(C(=O)N/N=C/c3cc(OC)c(OC)c(OC)c3)cc2c1`, the inhibition was -5.61%.

Take `CC1=C(C(=O)OC2CCCCC2)C(c2cccnc2)n2ncnc2N1` (stereo not drawn): the inhibition is -21.7%.

Regarding `Cc1cc(C(F)(F)F)nc(SCC(=O)Nc2nccs2)n1`, the inhibition was -18.2%. `CCOC(=O)Cc1cc(=O)[nH]c(=O)[nH]1`: the inhibition was -9.76%.

In the case of `COc1ccc(CNC(=O)C2CCC(CNc3c(N4CCOCC4)c(=O)c3=O)CC2)cc1` (stereo not drawn), the inhibition was -4.3%.

With `Cn1nccc1C(=O)NC1CCCc2c1cnn2-c1ccccc1F` (stereo not drawn), the inhibition is 62.7% (active).

Turning to `N=c1n(CCc2ccccc2)c2ccccc2n1Cc1ccccc1F`, the inhibition is -56.4%. Consider `NC(=O)CC(NC(=O)Cc1cccc2ccccc12)c1ccc(NCc2cc(F)ccc2F)c([N+](=O)[O-])c1` (stereo not drawn), for which the inhibition is 9.25%. In the case of `CCOC(=O)C1=C(O)/C(=C/c2cc(C)n(-c3ccccc3)c2C)N=C1C`, the inhibition is -12.5%. `NCCCC[C@@H]1NC(=O)[C@H](CCC(=O)O)NC(=O)c2cc([N+](=O)[O-])cc(I)c2NCC[C@@H](C(N)=O)NC1=O`: the inhibition is 18.3%. For the compound `COc1ccc(CNC(=O)C2CCCC2)cc1`, the inhibition is 9.55%.

On to `CCN1/C(=C\c2ccc3ccccc3[n+]2CC)Sc2cc(C)ccc21`, for which the inhibition is 65% (active). For the compound `Cc1[nH]nc(SCC(=O)NCC(C)C)c1[N+](=O)[O-]`, the inhibition is 9.07%.

As to `CC12CN3CCN(CC(C3)/C1=N\NC(=O)c1ccccc1N)C2`, the inhibition is -5.67%.

Consider `Cc1ccc(NC(=O)c2cc([N+](=O)[O-])ccc2Cl)c(O)c1`, for which the inhibition is 38.8% (active). For `O=C(CN1C(=O)c2ccccc2S1(=O)=O)N1CCc2ccccc21`, the inhibition was 62.7% (active). In the case of `Cc1cccc(Nc2nc(NCCO)nc(N3CCCC3)n2)c1` it was 4.82%.
